SMILES strings stand for the structures. About 79,000 compounds went through this panel and 15% of them were active in at least one assay; those are over-represented in the sample as a whole. Unmarked numbers belong to inactive results. Activity calls are given as the source filed them. No stated cut-off is given here; in the data, active means growth inhibition above about 70%; inactive means the rest.

The nature of this assay: NCI Yeast Anticancer Drug Screen. Data for the mlh1 strain (AID 171).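 Further: 0% = growth of vehicle-treated control cultures of the same strain.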 As to conditions: S. cerevisiae mlh1 strain growth inhibition, hits give high values. As for the experimental part: Growth inhibition of yeast strains with defined genetic alterations is measured as a screen for potential anti-cancer activity. Selected strains with alterations in DNA damage repair or cell cycle control were exposed to compounds and growth inhibition was measured relative to vehicle treated controls. The strain used in this assay is mlh1

On to `CSc1ccccc1[As](C)C`, for which the growth inhibition runs as follows: (at 1.2 µM) 1%; (at 3.7 µM) 20%; (at 11.0 µM) 90% (active); (at 33.0 µM) 99% (active); (at 100.0 µM) 100% (active).
In the same order, the values of `CC1(Cl)CC(C)(/C=C/Cl)C(Cl)CC1Cl` (stereo not given) are 2%, 1%, 4%, 14% and 41%.
In the same order, the values of `CC1=C(O)C(=O)C=C2C1=CC=C1[C@@]2(C)CCC2(C)[C@@H]3C[C@@H](C)C(=O)C[C@]3(C)CC[C@]12C` (stereo not given in full) are 14%, 31%, 95% (active), 98% (active) and 96% (active).
In the same order, the values of `Cn1cnc(N)c1C(=N)[Se]` are 2%, -3%, 28%, 60% and 89% (active).
As for `COc1ccc(OC)c(/C=C/[N+](=O)[O-])c1`, the growth inhibition was 10% (at 1.2 µM); -2% (at 3.7 µM); 8% (at 11.0 µM); 28% (at 33.0 µM); 98% (active) (at 100.0 µM).
The corresponding values for `O=C1C=CC(=O)C1(Br)Br` are 1%, 11%, 36%, 95% (active) and 99% (active).
The corresponding values for `COC(=O)C(F)C(Br)C(=O)OC` (stereo not given) are 66%, 96% (active), 98% (active), 99% (active) and 99% (active).
The corresponding values for `O=C(COc1ccc(Cl)cc1Cl)NO` are 5%, -9%, -2%, 9% and 65%.

The record behind these values is PubChem BioAssay (NCI).
